TDP43 rescue – qHTS of TDP-43 Inhibitors. Potency, µM (titrated, usually from 46.1 µM), actives largely listed as activators. TDP-43 expressing yeast growth rescue, BacTiter-Glo, 24 h. 410,000 tested, 1.8% active; further: nearly all actives have a fitted effect of over 50% in size
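Yeast expressing TDP-43 (pregrown in raffinose, seeded at OD600=0.02 in galactose medium) exposed to compounds 24 hr at 30 deg C. Growth read by BacTiter-Glo luminescence; rescue of toxicity appears as increased signal.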
aSyn yeast inh – qHTS of alpha-syn Inhibitors; 370,000 tested, 0.14% active; Yeast expressing alpha-synuclein, growth rescue, BacTiter-Glo, 24 h; Potency, µM (titrated, usually from 46.1 µM), most hits filed as activators; further: nearly all actives have a fitted effect of over 65% in size
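Galactose-induced alpha-syn yeast (OD600=0.02, raffinose-pregrown) + pinned cpd, 24 hr, 30 deg C; growth by BacTiter-Glo luminescence. Growth restoration scores as activation.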
Abeta yeast res – qHTS for compounds that reverse cellular toxicity of Amyloid beta (A-beta) peptide in yeast: Primary Screen | yeast expressing A-beta42, growth rescue, OD600, 48 h; response scale: 0% DMSO, 100% iron-clioquinol control | Potency, µM (series often up to 46.1 µM), actives largely listed as activators | 410,000 tested, 0.063% active | AID 1347071, 2019; further: nearly all actives have a fitted effect of over 55% in size
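Yeast growth medium received pinned compounds, then yeast cells expressing toxic A-beta were added; plates incubated at 30 C for 48 hr. Growth read as absorbance at 600 nm, normalized to DMSO and equimolar FeCl3 plus clioquinol controls.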
FUS yeast rescue – qHTS for Suppressors of FUS Proteinopathy: Primary screen using FUS-linked yeast assay | Potency, µM (series often up to 76.6 µM), usual class: activators | 390,000 tested, 0.24% active | AID 1347120, 2019 | S. cerevisiae FUS-expressing, growth rescue, OD600, 24 h; further: nearly all actives have a fitted effect of over 55% in size
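S. cerevisiae expressing FUS from galactose induction served as the toxicity model. Growth after 24hr at 30C, read as absorbance at 600 nm, indicates suppression of toxicity; compounds dosed at several concentrations.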
A number is an active result; n = inactive; u = inconclusive; x = no result given; ! = not active in a repeat. The list is not random: actives were taken first. Their share in the collection is about 2.1%. The call rests on the fitted dose curve; in most records, active means well fitted curve in the direction sought with a large enough effect; inconclusive means small, poorly fitted or top-dose-only effect, or another doubt; inactive means no such curve, though single readings can be large; an effect the other way counts as inactive or inconclusive.

SMILES	TDP43 rescue	aSyn yeast inh	Abeta yeast res	FUS yeast rescue
CCCN1CCN(c2nnc(-n3cccc3C(=O)Nc3cc(Cl)ccc3C)s2)CC1	n	x	n	n
c1ccc(-n2ncc3c(NCC4CCCO4)ncnc32)cc1 (centres undefined)	n	n	n	n
O=C1CC2(CCCC2)C(=O)N1CN1CCN(S(=O)(=O)c2ccc(Cl)c(Cl)c2)CC1	n	n	n	x
COc1ccc(C2C(C(=O)c3cccs3)=C(O)C(=O)N2CCN2CCOCC2)c(OC)c1 (centres undefined)	n	n	n	n
COc1ccc(/C(N)=N/OC(=O)c2cccs2)cc1OC	22µM	n	n	n
COC(=O)C1(C)CCCC2(C)c3cc(OC)ccc3C(=O)C(Br)C12 (centres undefined)	25µM	n	n	u
CCN(CC)C(=O)[C@H]1C[C@H](CC(=O)NCC23CC4CC(CC(C4)C2)C3)C(=O)N2CCc3c([nH]c4ccc(Cl)cc34)[C@]12C	20µM	u	n	n
Cc1onc(C(=O)N2CCN(c3ccccc3)CC2)c1[N+](=O)[O-]	u	n	n	n
CCCCN1C(C(=O)c2ccccc2)=C(OC(C)=O)c2ccccc2S1(=O)=O	n	x	n	n
Cc1cccc2c(=O)n(C(=O)c3ccccc3)c(N)nc12	20µM	n	n	n
N#Cc1cnc(NCc2ccc(Cl)cc2Cl)nc1	n	n	n	n
COc1ccc(S(=O)(=O)NCCc2csc(-c3ccc(F)cc3)n2)cc1F	17.8µM	x	n	n
CCOc1ccccc1C(=O)Nc1cc(Cl)ccc1O	2.8µM	n	n	n
COc1ccc(CC(=O)Nc2sc3c(c2C(N)=O)CCCC3)cc1	n	n	n	n
CC(C)c1ccc(NC(=O)C2Cc3c(-c4ccco4)ccnc3O2)cc1 (centres undefined)	35µM	u	n	n
COc1ccc(Br)cc1C(=O)Nc1cccc(NC(=O)c2ccco2)c1	8.9µM	n	n	x
COc1cccc(CNc2nc3cc(-c4cccc(Cl)c4)sc3c(=O)n2C)c1	n	n	n	n
O=C(Cc1ccccc1)Nc1cc(C(=O)c2ccccc2)ccc1N1CCOCC1	12.6µM	x	n	n
Cc1nc(Nc2ccccc2)sc1-c1ccccc1	20µM	n	n	x
CCc1nc2ccc(C(=O)NCCN3CCNC3=O)cn2c1N(CC)CCOC	n	n	n	n
Cc1cc2n(n1)C(c1cn(-c3ccccc3)nc1C)Nc1ccccc1-2 (centres undefined)	n	n	n	n
NC(=NCCCCCCN=C(N)/N=C(\N)Nc1ccc(Cl)cc1)/N=C(\N)Nc1ccc(Cl)cc1	25µM!	n	n	n
Cc1cc(N2CCOCC2)nc(SCc2ccc(Cl)cc2Cl)n1	35.5µM	n	n	u
O=c1c2c(C(F)(F)F)cc(C(F)(F)F)nc2[nH]n1-c1ccccc1	n	n	n	n
C#CCOCCOCCOCCNc1nc(N2CCN(C(=O)CCCCCCCCCCNC(=O)[C@H]([C@@H](C)CC)n3cc(CCCCCN)nn3)CC2)nc(N2CCN(C(=O)CCCCCCCCCCNC(=O)[C@H](CO)n3cc(CCCCCN)nn3)CC2)n1	n	n	n	14µM
SMILES	TDP43 rescue	aSyn yeast inh	Abeta yeast res	FUS yeast rescue
NNC(=S)Nc1ccc(Cl)cc1	n	n	u	n
Cc1ccc(OC[C@@H](O)CN2CCC(C(O)(c3ccccc3)c3ccccc3)CC2)cc1	x	x	x	n
CC(C)=C(NC(=O)c1ccccc1)C(=O)Nc1cccc(C)c1	n	n	n	n
CCN(CC)S(=O)(=O)c1ccc(C(=O)OCn2nnc3ccccc3c2=O)cc1	n	3.2µM	n	n
O=[N+]([O-])c1cccc(C=NNc2ccc3ccccc3n2)c1O	u	2µM	n	x
CCC/C=N/Nc1nnc(Cc2ccccc2)c(=O)[nH]1	n	n	n	n
CCOC(=O)C1CCN(S(=O)(=O)c2ccc3[nH]c4c(c3c2)CCCC4)CC1	u	n	n	n
COCC(=O)N(C)C[C@H]1N[C@@](C)(C(=O)OC)[C@H]2C(=O)N(Cc3ccccc3)C(=O)[C@@H]12	n	n	n	n
Cc1cccc(COCC(Cc2ccccc2)N2CCN(C(=O)c3cccc(Cl)c3)CCC2=O)c1 (centres undefined)	n	u	n	u
COc1ccccc1NC(=O)c1ccc(-c2ccccc2[N+](=O)[O-])o1	32µM	n	n	n
O=C(NCCSc1ccc(Br)cc1)c1ccc2nc[nH]c2c1	n	n	n	n
CC(=O)OC[C@@H]1CN(Cc2ccccc2)C[C@H](n2cnc3c(NC4CC4)ncnc32)O1	n	n	n	n
Brc1cccc(Nc2nc(-c3cccnc3)cs2)c1	3.2µM	n	n	n
Cc1ccc2c(c1)-c1onc(C(=O)N3CCN(c4cccc(C)c4C)CC3)c1CO2	n	n	n	n
Fc1cccc(Cc2c(C3CCCCC3)nc3ccc(Br)cn23)c1	n	n	n	n
CC(=O)Nc1ccc(C2=CC(=O)C[C@H](c3ccc4c(c3)OCO4)C2)cc1	22µM	n	n	n
O=C1C2C(c3ccccc3)C=CC(c3ccccc3)C2C(=O)N1CCO (centres undefined)	n	n	n	n
Cc1ccc(OCc2nc(C#N)c(NCc3ccc4c(c3)OCO4)o2)cc1	11.2µM	n	n	n
O=c1[nH]nc(CNc2ccc(OC(F)(F)F)cc2)c2ccccc12	14.1µM	n	n	n
Cc1cnc2c(C)ccc(C)c2c1/C=C/c1ccc(N(C)C)cc1	x	n	x	x
Cc1ccc(-c2csc3ncn(Cc4ccc(C(=O)O)cc4)c(=O)c23)cc1C	20µM	u	n	n
Cc1cc(N2CCOCC2)nc(SCC(=O)OCc2ccccc2)n1	n	n	n	n
Cc1ccc(CN2CCCCC(NC(=O)Nc3cccc([N+](=O)[O-])c3)C2=O)cc1 (centres undefined)	x	x	x	n
Cc1nc2ccc(NC(=O)C3(C)CCCN(C(C)C)C3)cc2o1 (centres undefined)	n	n	n	n
Cc1ccc(CN(C(=O)COc2ccc(Cl)c(C)c2)C2CCS(=O)(=O)C2)o1 (centres undefined)	n	x	n	n
SMILES	TDP43 rescue	aSyn yeast inh	Abeta yeast res	FUS yeast rescue
NC(=O)N/N=C/C=C/c1ccccc1	4µM	n	n	n
Clc1ncnc2scc(C3COc4ccccc4O3)c12 (centres undefined)	17.8µM	n	n	n
C/C(=N\O)c1ccc2c3ccccc3n(C)c2c1	n	n	n	n
Fc1ccc(-c2nc3ccc(Br)cn3c2Cc2ccccc2)cc1	35.5µM	n	n	n
COc1ccccc1OCC(=O)OC/C(O)=C(\C#N)c1nc2ccccc2[nH]1	n	n	n	n
O=C(c1cc(COc2ccc(F)cc2Cl)on1)N1CCN(c2cnccn2)CC1	32µM	n	n	x
Cc1cccc(C)c1N1C(=O)c2cccc([N+](=O)[O-])c2C1=O	u	n	n	x
Cc1cccc(NC(=O)c2ccc([N+](=O)[O-])s2)c1C	11.2µM	n	u	n
Cc1cccc(CN2CCN(C3CN(Cc4cn(Cc5ccc(Cl)cc5)nn4)S(=O)(=O)C3)CC2)c1 (centres undefined)	n	n	n	n
Brc1c(CSc2nc3ccccc3o2)nc2ncccn12	13µM	n	n	n
CSc1ccccc1-n1nnnc1SCc1ccccc1	13µM	n	n	n
COc1ccc(OC)c(NC(=O)C2C3CCC(C3=C(C)C)C2C(=O)O)c1 (centres undefined)	15.8µM	n	n	n
COc1cccc(C(O)c2nc(-c3cc(F)cc(F)c3)cs2)c1 (centres undefined)	16µM	u	u	n
COC(=O)[C@@]12CCCCN1[C@H](c1ccc(-c3ccc4c(c3)OCO4)c(OC)c1)[C@@H]1C(=O)N(C)C(=O)[C@@H]12	12.6µM	n	n	11.2µM
C=CCN=c1scc(-c2ccc3c(c2)NC(=O)CO3)n1/N=C(\C)c1ccccn1	13µM	n	n	n

Screening results from PubChem.
